{
  "source": "paper PMC9911399",
  "about": "“Two distinct binding modes provide the RNA-binding protein RbFox with extraordinary sequence specificity”",
  "binders": {"B1": {"name": "AGCAGGG (DNA:RNA)", "RNA": "GGGAGACCGGAAUUCAGAUUGUCCAGCAGGGUUAAAUCCCGUCGUAGCCACCA", "DNA 1": "CAATCTGAATTCCGGTCTCCC", "DNA 2": "TGGTGGCTACGACGGGATT"}, "B2": {"name": "UGAGGUG (DNA:RNA)", "RNA": "B1 RNA with A25U, C27A, A28G, G30U", "DNA 1": "CAATCTGAATTCCGGTCTCCC", "DNA 2": "TGGTGGCTACGACGGGATT"}, "B3": {"name": "UCCGUAG (DNA:RNA)", "RNA": "B1 RNA with A25U, G26C, A28G, G29U, G30A", "DNA 1": "CAATCTGAATTCCGGTCTCCC", "DNA 2": "TGGTGGCTACGACGGGATT"}, "B4": {"name": "UGUAUGC (DNA:RNA)", "RNA": "B1 RNA with A25U, C27U, G29U, G31C", "DNA 1": "CAATCTGAATTCCGGTCTCCC", "DNA 2": "TGGTGGCTACGACGGGATT"}, "B5": {"name": "UGUAUUG (DNA:RNA)", "RNA": "B1 RNA with A25U, C27U, G29U, G30U", "DNA 1": "CAATCTGAATTCCGGTCTCCC", "DNA 2": "TGGTGGCTACGACGGGATT"}, "B6": {"name": "CGUAUGC (DNA:RNA)", "RNA": "B1 RNA with A25C, C27U, G29U, G31C", "DNA 1": "CAATCTGAATTCCGGTCTCCC", "DNA 2": "TGGTGGCTACGACGGGATT"}, "B7": {"name": "UUCUGCU (DNA:RNA)", "RNA": "B1 RNA with A25U, G26U, A28U, G30C, G31U", "DNA 1": "CAATCTGAATTCCGGTCTCCC", "DNA 2": "TGGTGGCTACGACGGGATT"}, "B8": {"name": "UGUAACC (DNA:RNA)", "RNA": "B1 RNA with A25U, C27U, G29A, G30C, G31C", "DNA 1": "CAATCTGAATTCCGGTCTCCC", "DNA 2": "TGGTGGCTACGACGGGATT"}, "B9": {"name": "AGGCGUG (DNA:RNA)", "RNA": "B1 RNA with C27G, A28C, G30U", "DNA 1": "CAATCTGAATTCCGGTCTCCC", "DNA 2": "TGGTGGCTACGACGGGATT"}, "B10": {"name": "ACCCAGU (DNA:RNA)", "RNA": "B1 RNA with G26C, A28C, G29A, G31U", "DNA 1": "CAATCTGAATTCCGGTCTCCC", "DNA 2": "TGGTGGCTACGACGGGATT"}, "B11": {"name": "GCACAUG (DNA:RNA)", "RNA": "B1 RNA with A25G, G26C, C27A, A28C, G29A, G30U", "DNA 1": "CAATCTGAATTCCGGTCTCCC", "DNA 2": "TGGTGGCTACGACGGGATT"}, "B12": {"name": "GCGCGCA (DNA:RNA)", "RNA": "B1 RNA with A25G, G26C, C27G, A28C, G30C, G31A", "DNA 1": "CAATCTGAATTCCGGTCTCCC", "DNA 2": "TGGTGGCTACGACGGGATT"}, "B13": {"name": "GCGCAUG (DNA:RNA)", "RNA": "B1 RNA with A25G, G26C, C27G, A28C, G29A, G30U", "DNA 1": "CAATCTGAATTCCGGTCTCCC", "DNA 2": "TGGTGGCTACGACGGGATT"}, "B14": {"name": "GCAUGUG (DNA:RNA)", "RNA": "B1 RNA with A25G, G26C, C27A, A28U, G30U", "DNA 1": "CAATCTGAATTCCGGTCTCCC", "DNA 2": "TGGTGGCTACGACGGGATT"}, "B15": {"name": "GCAUGUC (DNA:RNA)", "RNA": "B1 RNA with A25G, G26C, C27A, A28U, G30U, G31C", "DNA 1": "CAATCTGAATTCCGGTCTCCC", "DNA 2": "TGGTGGCTACGACGGGATT"}, "B16": {"name": "AUGUGUG (DNA:RNA)", "RNA": "B1 RNA with G26U, C27G, A28U, G30U", "DNA 1": "CAATCTGAATTCCGGTCTCCC", "DNA 2": "TGGTGGCTACGACGGGATT"}, "B17": {"name": "GCAUAUG (DNA:RNA)", "RNA": "B1 RNA with A25G, G26C, C27A, A28U, G29A, G30U", "DNA 1": "CAATCTGAATTCCGGTCTCCC", "DNA 2": "TGGTGGCTACGACGGGATT"}, "B18": {"name": "GUCCGUC (DNA:RNA)", "RNA": "B1 RNA with A25G, G26U, A28C, G30U, G31C", "DNA 1": "CAATCTGAATTCCGGTCTCCC", "DNA 2": "TGGTGGCTACGACGGGATT"}, "B19": {"name": "GCGCAUC (DNA:RNA)", "RNA": "GGGAGACCGGAAUUCAGAUUGUCCGCGCAUCUUAAAUCCCGUCGUAGCCACCA", "DNA 1": "CAATCTGAATTCCGGTCTCCC", "DNA 2": "TGGTGGCTACGACGGGATT"}, "B20": {"name": "CAAUGUA (DNA:RNA)", "RNA": "B1 RNA with A25C, G26A, C27A, A28U, G30U, G31A", "DNA 1": "CAATCTGAATTCCGGTCTCCC", "DNA 2": "TGGTGGCTACGACGGGATT"}, "B21": {"name": "CUCAACC (DNA:RNA)", "RNA": "B1 RNA with A25C, G26U, G29A, G30C, G31C", "DNA 1": "CAATCTGAATTCCGGTCTCCC", "DNA 2": "TGGTGGCTACGACGGGATT"}, "B22": {"name": "GAUGAAG (DNA:RNA)", "RNA": "B19 RNA with C26A, G27U, C28G, U30A, C31G", "DNA 1": "CAATCTGAATTCCGGTCTCCC", "DNA 2": "TGGTGGCTACGACGGGATT"}, "B23": {"name": "ACGCGCU (DNA:RNA)", "RNA": "B19 RNA with G25A, A29G, U30C, C31U", "DNA 1": "CAATCTGAATTCCGGTCTCCC", "DNA 2": "TGGTGGCTACGACGGGATT"}, "B24": {"name": "GAGAGCU (DNA:RNA)", "RNA": "B1 RNA with A25G, G26A, C27G, G30C, G31U", "DNA 1": "CAATCTGAATTCCGGTCTCCC", "DNA 2": "TGGTGGCTACGACGGGATT"}, "B25": {"name": "ACGUGAA (DNA:RNA)", "RNA": "B1 RNA with G26C, C27G, A28U, G30A, G31A", "DNA 1": "CAATCTGAATTCCGGTCTCCC", "DNA 2": "TGGTGGCTACGACGGGATT"}, "B26": {"name": "CGUCAAG (DNA:RNA)", "RNA": "B1 RNA with A25C, C27U, A28C, G29A, G30A", "DNA 1": "CAATCTGAATTCCGGTCTCCC", "DNA 2": "TGGTGGCTACGACGGGATT"}, "B27": {"name": "CCUGCAA (DNA:RNA)", "RNA": "B19 RNA with G25C, G27U, C28G, A29C, U30A, C31A", "DNA 1": "CAATCTGAATTCCGGTCTCCC", "DNA 2": "TGGTGGCTACGACGGGATT"}, "B28": {"name": "CUGAAUG (DNA:RNA)", "RNA": "B19 RNA with G25C, C26U, C28A, C31G", "DNA 1": "CAATCTGAATTCCGGTCTCCC", "DNA 2": "TGGTGGCTACGACGGGATT"}, "B29": {"name": "UGAAAUG (DNA:RNA)", "RNA": "B1 RNA with A25U, C27A, G29A, G30U", "DNA 1": "CAATCTGAATTCCGGTCTCCC", "DNA 2": "TGGTGGCTACGACGGGATT"}, "B30": {"name": "CCCUGAA (DNA:RNA)", "RNA": "B1 RNA with A25C, G26C, A28U, G30A, G31A", "DNA 1": "CAATCTGAATTCCGGTCTCCC", "DNA 2": "TGGTGGCTACGACGGGATT"}, "B31": {"name": "UGAAUGU (DNA:RNA)", "RNA": "B1 RNA with A25U, C27A, G29U, G31U", "DNA 1": "CAATCTGAATTCCGGTCTCCC", "DNA 2": "TGGTGGCTACGACGGGATT"}, "B32": {"name": "CUGAAUC (DNA:RNA)", "RNA": "B19 RNA with G25C, C26U, C28A", "DNA 1": "CAATCTGAATTCCGGTCTCCC", "DNA 2": "TGGTGGCTACGACGGGATT"}, "B33": {"name": "UGAUUGU (DNA:RNA)", "RNA": "B1 RNA with A25U, C27A, A28U, G29U, G31U", "DNA 1": "CAATCTGAATTCCGGTCTCCC", "DNA 2": "TGGTGGCTACGACGGGATT"}},
  "note": "Numbering of substitutions follows the chain as printed; changes in the protein carry UniProt numbers. Whole data set: some 16,000 sequences, median “ka relative to ugcaugu” near 0.0091, cut for the highest 2% near 0.032. Only a selection was taken, and the highest values are over-represented in it overall.",
  "data": [
    {"molecular_target": "T1, RBFOX1 RRM (Homo sapiens, UniProt Q9NWB1 109-208)", "T1 sequence": "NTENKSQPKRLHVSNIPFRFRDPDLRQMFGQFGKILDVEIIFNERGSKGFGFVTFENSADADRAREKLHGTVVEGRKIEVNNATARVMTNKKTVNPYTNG", "test": "EMSA; HiTS-Eq, 1 nM pool, 10 min; buffer printed only for the single-RNA assays: 10 mM Tris pH 7.5, 150 mM NaCl, 3.4 mM EDTA, 0.001% NP-40, 30 C", "conditions": "tags: His6 N-terminal (pET28a); label: 5' 32P", "how_it_was_run": "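Purified RbFox RRM, wild type or mutant, was incubated for 10 min in 50 µL with 1 nM of a 5′-radiolabelled RNA pool carrying 7 randomized nucleotides, whose flanks were annealed to DNA oligonucleotides, over a series of increasing protein concentrations. Unbound RNA was resolved on 8% native PAGE, cut out, reverse-transcribed, barcoded by PCR and sequenced on an Illumina HiSeq 2500. Relative association constants were derived from changes in read counts for each RNA species versus the control reaction and normalised to the cognate motif.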", "values": [
      {"binder": "B1", "binding signal": "0.0126 KA relative to UGCAUGU"},
      {"binder": "B2", "binding signal": "0.0201 KA relative to UGCAUGU"},
      {"binder": "B3", "binding signal": "0.00757 KA relative to UGCAUGU"},
      {"binder": "B4", "binding signal": "0.0374 KA relative to UGCAUGU"},
      {"binder": "B5", "binding signal": "0.0262 KA relative to UGCAUGU"},
      {"binder": "B6", "binding signal": "0.014 KA relative to UGCAUGU"},
      {"binder": "B7", "binding signal": "0.0203 KA relative to UGCAUGU"},
      {"binder": "B8", "binding signal": "0.00753 KA relative to UGCAUGU"},
      {"binder": "B9", "binding signal": "0.0157 KA relative to UGCAUGU"},
      {"binder": "B10", "binding signal": "0.00233 KA relative to UGCAUGU"},
      {"binder": "B11", "binding signal": "0.0141 KA relative to UGCAUGU"},
      {"binder": "B12", "binding signal": "0.0238 KA relative to UGCAUGU"},
      {"binder": "B13", "binding signal": "0.843 KA relative to UGCAUGU"},
      {"binder": "B14", "binding signal": "0.8 KA relative to UGCAUGU"},
      {"binder": "B15", "binding signal": "0.689 KA relative to UGCAUGU"},
      {"binder": "B16", "binding signal": "0.0208 KA relative to UGCAUGU"},
      {"binder": "B17", "binding signal": "0.00982 KA relative to UGCAUGU"},
      {"binder": "B18", "binding signal": "0.0149 KA relative to UGCAUGU"},
      {"binder": "B19", "binding signal": "0.0246 KA relative to UGCAUGU"},
      {"binder": "B20", "binding signal": "0.00174 KA relative to UGCAUGU"},
      {"binder": "B21", "binding signal": "0.000946 KA relative to UGCAUGU"},
      {"binder": "B22", "binding signal": "0.0183 KA relative to UGCAUGU"},
      {"binder": "B23", "binding signal": "0.00889 KA relative to UGCAUGU"},
      {"binder": "B24", "binding signal": "0.016 KA relative to UGCAUGU"},
      {"binder": "B25", "binding signal": "0.00505 KA relative to UGCAUGU"},
      {"binder": "B26", "binding signal": "0.0065 KA relative to UGCAUGU"},
      {"binder": "B27", "binding signal": "0.00899 KA relative to UGCAUGU"},
      {"binder": "B28", "binding signal": "0.0348 KA relative to UGCAUGU"},
      {"binder": "B29", "binding signal": "0.0128 KA relative to UGCAUGU"},
      {"binder": "B30", "binding signal": "0.00426 KA relative to UGCAUGU"},
      {"binder": "B31", "binding signal": "0.0386 KA relative to UGCAUGU"},
      {"binder": "B32", "binding signal": "0.00905 KA relative to UGCAUGU"},
      {"binder": "B33", "binding signal": "0.0253 KA relative to UGCAUGU"}
    ]}
  ]
}
